# Data as given in PubChem BioAssay AID2360 (The Scripps Research Institute Molecular Screening Center, 2010).
# Out of some 1,900 compounds screened, about 85 (4%) were called active.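 Rule for the calls: active = mean PP5 inhibition over triplicate wells above about 9.5% taken from the earlier PP1 screen (limit read from the data); inactive = the rest.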 Not all results are given here.
# Molecular target: Serine/threonine-protein phosphatase 5 (Homo sapiens) (UniProt P53041)
# Test: human PP5 catalytic subunit inhibitors – biochemical, fluorescence, triplicate, counter-screen for PP1 inhibitor project, confirmation (AID 2360)
# Settings: purified PP5c, OMFP fluorescence; at 6.7 µM; active compounds read high
# Sequence of Serine/threonine-protein phosphatase 5 (Homo sapiens) (P53041 whole entry, looked up): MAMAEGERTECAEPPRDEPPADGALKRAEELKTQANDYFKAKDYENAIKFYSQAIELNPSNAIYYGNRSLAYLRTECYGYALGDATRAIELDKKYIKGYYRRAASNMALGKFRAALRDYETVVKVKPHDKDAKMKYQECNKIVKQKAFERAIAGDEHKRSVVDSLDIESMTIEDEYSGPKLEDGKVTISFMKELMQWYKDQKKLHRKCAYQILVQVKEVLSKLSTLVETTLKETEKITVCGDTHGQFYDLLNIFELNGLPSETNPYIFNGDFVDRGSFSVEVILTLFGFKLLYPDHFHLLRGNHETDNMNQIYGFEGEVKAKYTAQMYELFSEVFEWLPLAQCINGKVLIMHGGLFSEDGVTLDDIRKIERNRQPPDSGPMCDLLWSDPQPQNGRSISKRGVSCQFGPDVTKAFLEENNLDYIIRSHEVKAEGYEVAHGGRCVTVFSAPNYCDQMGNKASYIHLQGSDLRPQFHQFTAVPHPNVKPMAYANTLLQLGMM
row,Compound,inhibition
1,Cc1cc(N2C(=O)C(O)=C(C(=O)c3ccc(C)o3)C2c2ccc(OCc3ccccc3)cc2)no1 (stereo not given),-0.28% (inactive)
2,CS(=O)(=O)c1ccc2c(c1)SC1=NC(=O)/C(=C/c3ccco3)C(=N)N12,-6.01% (inactive)
3,O=C(N=C1SC2CS(=O)(=O)CC2N1c1cc(Cl)ccc1Cl)C1CC1 (stereo not given),-3.78% (inactive)
4,O=C(Nc1cccc(-c2nc3ccccc3[nH]2)c1)c1ccc(C(=O)Nc2cccc(-c3nc4ccccc4[nH]3)c2)cc1,-2.5% (inactive)
5,Cc1ccc(CSCC2Nc3ccc(C(=O)N4CCN(c5ccc(F)cc5)CC4)cc3NC2=O)cc1 (stereo not given),-0.12% (inactive)
6,Cc1ccc(-c2cc(C(=O)N/N=C/C=C/c3ccco3)c3ccccc3n2)cc1C,2.19% (inactive)
7,Cc1ccc(N2C(=O)C3N=NN(CC(=O)N4N=C(c5cccc6ccccc56)CC4c4ccccc4)C3C2=O)cc1 (stereo not given),-0.1% (inactive)
8,O=C1C(=O)N(CC2COc3ccccc3O2)c2ccccc21 (stereo not given),-2.89% (inactive)
9,O=C1c2cccc(OCC(=O)N3N=C(c4cccs4)CC3c3ccc(F)cc3)c2CCN1Cc1ccccc1 (stereo not given),-2.07% (inactive)
10,CCNS(=O)(=O)c1ccc(NC(=O)Nc2cccc(C(F)(F)F)c2)cc1,7.24% (inactive)
11,C/C(CC(O)(/C=N/O)c1ccccc1)=N\O (stereo not given),-4.09% (inactive)
12,CCOc1ccc(/C=C/C(=O)OCC(=O)c2ccccc2OC)cc1OC,-0.62% (inactive)
13,C/C(=N\c1nc2ccccc2n1C)c1cc(Cl)ccc1O,-5.58% (inactive)
14,Cc1cc(Nc2ccccc2)n(C(=O)c2ccc(N)cc2)n1,3.89% (inactive)
15,O=C(N/N=C/c1cc([N+](=O)[O-])ccc1O)/C(=C\c1cccs1)NC(=O)c1ccccc1,-3.51% (inactive)
16,c1ccc(-c2nccc(-c3ccc(-n4cnc5ccccc54)cc3)n2)nc1,3.84% (inactive)
17,CCCCn1c(SCc2ncc(-c3ccccc3)o2)nc2cc(S(N)(=O)=O)ccc21,-3.7% (inactive)
18,Cc1ccc(-c2cc(C(=O)Nc3nn[nH]n3)c3ccccc3n2)c(C)c1,-5.88% (inactive)
19,O=[N+]([O-])c1ccccc1/C=N/n1c(COc2ccccc2)n[nH]c1=S,-5.54% (inactive)
20,N#Cc1c(-c2ccccc2)nc(SCc2cccc(C(F)(F)F)c2)[nH]c1=O,-1.06% (inactive)
21,Cc1cccc(OCC(O)Cn2c(=N)n(CCN3CCOCC3)c3ccccc32)c1 (stereo not given),0.64% (inactive)
22,COc1ccc(-c2nn(-c3ccccc3)cc2/C=C2/SC(=S)N(CCCC(=O)O)C2=O)c(C)c1,-0.32% (inactive)
23,O=C(/C=C/c1ccc(F)cc1)NC(=S)NNC(=O)c1cccnc1,-1.96% (inactive)

row,Compound,inhibition
1,OCCNc1nc(Nc2ccc(Cl)c(Cl)c2)nc2ccccc12,6.65% (inactive)
2,CCCCCCCCCCOC(=O)Cn1c(COc2ccc(C)cc2)[n+](C)c2ccccc21,1.37% (inactive)
3,CCCc1ccc(OCC(=O)NNC(=S)NC(=O)c2ccco2)cc1,-5.19% (inactive)
4,O=C(Nc1nc(-c2ccco2)c(-c2ccco2)s1)c1ccco1,0.46% (inactive)
5,COc1cnc(-c2ccccn2)nc1Oc1ccc(C(C)(C)C)cc1,1.77% (inactive)
6,Cc1cc(-c2csc(N)n2)c(C)n1-c1ccccc1,-5.26% (inactive)
7,Cc1ccccc1S(=O)(=O)N1[C@@H](c2cccc(Cl)c2)C(C(=O)O)=CC[C@H]1c1ccc(Cl)cc1,1.77% (inactive)
8,Oc1c(Cl)cc(Cl)c(Cl)c1Cc1c(O)c(Cl)cc(Cl)c1Cl,-0.37% (inactive)
9,Oc1c(CN2CCN(c3ccc(F)cc3)CC2)cc(Cl)c2cccnc12,2.27% (inactive)
10,CSc1ccc(/C=N\NC(=O)COc2ccc(Cl)cc2Br)cc1,-2.43% (inactive)
11,C=CCN(CC=C)S(=O)(=O)c1ccc(C(=O)Nc2nc3c(s2)CCc2ccccc2-3)cc1,-1.58% (inactive)
12,COCCN(CCOC)S(=O)(=O)c1ccc(C(=O)Nc2nc3c(s2)CCc2ccccc2-3)cc1,-4.16% (inactive)
13,COc1ccccc1/C=N\Nc1cc(C)nc(-n2nc(C)cc2C)n1,-0.35% (inactive)
14,O=C1C2N=NN(CC(=O)N3N=C(c4cccc5ccccc45)CC3c3ccccc3)C2C(=O)N1c1ccccc1 (stereo not given),-0.31% (inactive)
15,O=C(COC(=O)c1ccc(Oc2ccccc2)cc1)Nc1nnc(-c2ccccc2)o1,-5.1% (inactive)
16,COc1cccc(/C=N/NC(=O)c2[nH]nc3c2CCc2ccccc2-3)c1O,-2.54% (inactive)
17,COc1ccc(C2C(C(C)=O)=C(O)C(=O)N2CCc2c[nH]c3ccccc23)cc1 (stereo not given),1.2% (inactive)
18,CN(C(=O)CN(CCO)CC(=O)N(C)C(C)(C)Cc1ccccc1)C(C)(C)Cc1ccccc1,-8.53% (inactive)
19,Cc1ccc(C)c(Cn2nnc3c(=O)[nH]c(C(=O)Nc4ccc(F)cc4)nc32)c1,-0.92% (inactive)
20,O=[N+]([O-])/C=C/c1ccc2c(ccn2Cc2ccccc2)c1,-1.11% (inactive)
21,CC1CCCCN1S(=O)(=O)c1ccc(C(=O)Nc2nnc(-c3cccs3)o2)cc1 (stereo not given),1.29% (inactive)
22,Cc1ccc(-c2nn(-c3ccccc3)cc2/C=C2\SC(=S)N(CCCCCC(=O)O)C2=O)o1,1.44% (inactive)
23,C=C1c2c(Cl)ccc(O)c2C(O)=C2C(=O)[C@]3(O)C(O)=C(C(N)=O)C(=O)[C@@H](N(C)C)[C@@H]3[C@@H](O)C12 (stereo not given in full),2.9% (inactive)

row,Compound,inhibition
1,C=CCn1c(=S)[nH]c2scc(-c3ccco3)c2c1=O,1.52% (inactive)
2,N=c1n(Cc2ccc(Cl)cc2)c2ccccc2n1CC(O)c1ccco1 (stereo not given),-3.3% (inactive)
3,CCCOc1ccc(C2C(C(=O)c3ccc(C)o3)=C(O)C(=O)N2CCCn2ccnc2)cc1 (stereo not given),2.29% (inactive)
4,CC(C)(C)Nc1nc(-c2ccccn2)nc2ccccc12,-4.55% (inactive)
5,CCC(=C/c1sc2ccc3ccccc3c2[n+]1C)/C=C1\Sc2ccc3ccccc3c2N1C,0.84% (inactive)
6,C#CCOCCOCCOCCNc1nc(N2CCN(C(=O)CCCCCCCCCCNC(=O)[C@H](CCCCN)n3cc(C)nn3)CC2)nc(N2CCN(C(=O)CCCCCCCCCCNC(=O)[C@H](CO)n3cc(CCCSC)nn3)CC2)n1,-2.42% (inactive)
7,CN(C(=O)COC(=O)c1cc(-c2ccco2)nc2ccccc12)C1CCS(=O)(=O)C1 (stereo not given),-3.35% (inactive)
8,COCCCNC(=O)C1CC(=O)N(c2ccc(C)cc2)C1 (stereo not given),-1.02% (inactive)
9,Clc1ccc(-n2nnnc2-c2cnc(-c3ccccn3)nc2-c2cccs2)cc1,-0.17% (inactive)
10,COc1ccccc1NC(=O)CSc1nc2sc3c(c2c(=O)n1-c1ccccc1)CCN(C)C3,-2.95% (inactive)
11,OCCCN1c2ccccc2Nc2nnc(-c3ccccc3)cc21,4.57% (inactive)
12,C=CCn1c(=NC(=O)c2ccc(S(=O)(=O)N3CCCC3)cc2)sc2cc(NC(C)=O)ccc21,-0.04% (inactive)
13,CC(=O)c1ccc(N2CCN(S(=O)(=O)c3ccc4c(c3)CC(=O)N4C)CC2)cc1,2.4% (inactive)
14,Nc1ccc2nc3c(=O)[nH]c(=S)[nH]c3nc2c1,15% (active)
15,Cc1nc2c(C(=O)NCc3ccc4c(c3)OCO4)c[nH]n2c(=O)c1Cc1ccccc1F,0.13% (inactive)
16,Cc1ccc2cc(CCNC(=O)c3c(-c4ccccc4Cl)noc3C)c(=O)[nH]c2c1,-2.45% (inactive)
17,COc1cc(C2C(C(=O)c3ccc(C)o3)=C(O)C(=O)N2CCc2ccccc2)ccc1O (stereo not given),1.74% (inactive)
18,Cc1ccc(Nc2nc(CSc3nnnn3-c3ccccc3)cc(=O)[nH]2)cc1,-0.66% (inactive)
19,O=C(Nc1ccc(S(=O)(=O)Nc2nccs2)cc1)c1cc(-c2ccncc2)nc2ccccc12,0.33% (inactive)
20,O=C(CSc1nnc(C2CC2)n1Cc1ccccc1)Nc1cccnc1Cl,-2.71% (inactive)
21,Cc1nc(/N=C(\N)NC(=O)NC2CCCCC2)nc2ccccc12,-1.97% (inactive)
22,CN1CCN(CCCNC(=O)c2ccc(/C=C3\Oc4ccccc4N(Cc4ccc(Cl)cc4)C3=O)cc2)CC1,0.17% (inactive)
23,NC(N)=N/N=C/c1ccc(OCc2ccc(Cl)cc2Cl)cc1,-2.25% (inactive)

row,Compound,inhibition
1,CC(C)OC(=O)c1cc(NC(=O)C2C3CCC(O3)C2C(=O)O)cc(C(=O)OC(C)C)c1 (stereo not given),9.52% (inactive)
2,Cc1ccc(NC(=O)COc2ccc(/C=C3/NC(=O)NC3=O)cc2)cc1,-6.15% (inactive)
3,Cc1ccc(OCC(=O)Nc2ccc(-c3nnc(-c4ccco4)o3)cc2)cc1,-4.22% (inactive)
4,COc1ccc(-c2nn(-c3ccccc3)cc2/C=C\C(=O)Nc2ccc(C(=O)O)cc2)cc1,5.85% (inactive)
5,Oc1c(C(c2ccccn2)N2CCOCC2)ccc2cccnc12 (stereo not given),-0.03% (inactive)
6,Clc1ccc2c(c1)C1=C(C(c3ccncc3)O2)C(c2ccc(Br)cc2)n2ncnc2N1 (stereo not given),2.48% (inactive)
7,Oc1ccc(C2Nc3cccc4cccc(c34)N2)cc1,8.12% (inactive)
8,Cc1ccc(-n2nc3ccc(NC(=O)/C=C/c4ccco4)cc3n2)cc1C,-6.55% (inactive)
9,O=C(Nc1nnc(-c2ccccc2)o1)c1cc(-c2cccs2)nc2ccccc12,-6.61% (inactive)
10,Cc1cc(N/N=C\c2ccc(Br)cc2)nc(-n2nc(C)cc2C)n1,-2.43% (inactive)
11,C#CCOCCOCCOCCNc1nc(N2CCN(C(=O)CCCCCCCCCCNC(=O)Cn3cc(CCCCCN)nn3)CC2)nc(N2CCN(C(=O)CCCCCCCCCCNC(=O)[C@H](CO)n3cc(CCCSC)nn3)CC2)n1,0.18% (inactive)
12,CCOc1ccc(NC(=O)c2ccc(NC(=O)COC(=O)c3ccc(NC(=O)CC#N)cc3)cc2)cc1,-3.12% (inactive)
13,CCn1c(SCC(=O)Nc2cc(C)ccc2C)nnc1-c1cnccn1,-3.87% (inactive)
14,Cc1ccc2nc(N3C(=O)C(O)=C(C(=O)c4ccco4)C3c3cccc(O)c3)sc2c1 (stereo not given),-0.83% (inactive)
15,Cc1ccc(NS(=O)(=O)c2ccc(N/N=C/c3ccccc3OCC(=O)O)c([N+](=O)[O-])c2)c(C)c1,3.83% (inactive)
16,COc1ccc(NC(=O)C2C3CCC(O3)C2C(=O)O)cc1OC (stereo not given),39.5% (active)
17,CCCCCCCCCCOC(=O)Cn1c(COc2cccc(OC)c2)[n+](C)c2ccccc21,3.6% (inactive)
18,Cc1ccc(S(=O)(=O)N2[C@@H](c3cccc(Cl)c3)C(C(=O)O)=CC[C@H]2c2ccc(Cl)c(Cl)c2)cc1,2.51% (inactive)
19,Cc1ccc(Cn2nnc3c(=O)[nH]c(C4CCN(S(=O)(=O)/C=C/c5ccccc5)CC4)nc32)cc1,2.46% (inactive)
20,COC(=O)Cc1cc(=O)n(-c2nc3ccccc3s2)[nH]1,0.87% (inactive)
21,C#CCOCCOCCOCCNc1nc(N2CCN(C(=O)CCCCCCCCCCNC(=O)[C@H]([C@@H](C)CC)n3cc(CCCCN=C(N)N)nn3)CC2)nc(N2CCN(C(=O)CCCCCCCCCCNC(=O)[C@H](CO)n3cc(CCCSC)nn3)CC2)n1,4.44% (inactive)
